Reference: PubChem BioAssay (Tox21)
Where “and” joins values, the source holds several entries; their conditions need not be identical. Equal values may be shown once. Records with an inconclusive call do not appear. Where a call stands in place of a potency, no number is given. A structure can be active in one record and inactive in another. Calls of active or inactive are those of the source. Unless noted, calls follow the shape of the dose curve; as a rule, active = well fitted curve in the direction sought with a large enough effect in the repeat runs; inconclusive = weak or mixed curves; inactive = no such curve, though single readings can be large; an effect the other way counts as inactive or inconclusive.

What was measured:
[1] = qHTS assay to identify small molecule antagonists of the estrogen related receptor (ERR) signaling pathway from Tox21 library - cell viability counter screen (AID 1224834); also: nearly all actives have a fitted effect of over 30% in size; also: potency is read from the fitted curve at half-maximal effect
Method in brief: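 Cytotoxicity of test substances is gauged in the same ERR cells used for the antagonist screen, after 17.5 h of compound treatment at 37 C, by CellTiter-Fluor fluorescence measured after 30 min.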

[2] = molecular target: Luciferin 4-monooxygenase (Photinus pyralis) (UniProt P08659); test: qHTS assay to identify small molecule inhibitors of firefly luciferase (AID 1224835); also: series mostly up to about 120 µM; nearly all actives have a fitted effect of over 25% in size
Luciferin 4-monooxygenase (Photinus pyralis), sequence (P08659 whole entry, looked up): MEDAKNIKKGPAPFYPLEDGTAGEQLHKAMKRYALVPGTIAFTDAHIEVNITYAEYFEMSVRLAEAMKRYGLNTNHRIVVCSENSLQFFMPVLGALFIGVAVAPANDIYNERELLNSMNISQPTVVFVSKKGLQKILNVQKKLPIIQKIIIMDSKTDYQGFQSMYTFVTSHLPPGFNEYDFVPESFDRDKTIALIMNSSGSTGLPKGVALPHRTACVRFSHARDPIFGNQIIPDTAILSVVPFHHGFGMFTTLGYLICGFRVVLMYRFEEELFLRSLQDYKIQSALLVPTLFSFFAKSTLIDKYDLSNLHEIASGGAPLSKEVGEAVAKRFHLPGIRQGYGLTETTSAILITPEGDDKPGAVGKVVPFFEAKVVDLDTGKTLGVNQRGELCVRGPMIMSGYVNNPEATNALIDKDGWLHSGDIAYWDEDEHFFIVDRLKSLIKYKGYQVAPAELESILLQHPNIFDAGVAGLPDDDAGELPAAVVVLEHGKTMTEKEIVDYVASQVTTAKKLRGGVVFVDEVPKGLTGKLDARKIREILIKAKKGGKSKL
Method in brief: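 Biochemical qHTS: compounds run as interplate titrations against purified firefly enzyme, with D-luciferin and ATP each at its KM concentration. Light output recorded by CCD imaging.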

[3] = qHTS assay to identify small molecule agonists of the constitutive androstane receptor (CAR) signaling pathway - cell viability counter screen (AID 1224836); also: nearly all actives have a fitted effect of over 45% in size; also: potency is read from the fitted curve at half-maximal effect
Method in brief: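 Fluorescence from CellTiter-Fluor indicates live cells after 23 h exposure. The human hepatoma line expresses hCAR and a CYP2B6-2.2kb reporter. Incubation medium contains 0.75 uM PK11195 (final).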

[4] = qHTS assay to identify small molecule antagonists of the constitutive androstane receptor (CAR) signaling pathway - cell viability counter screen (AID 1224837); also: nearly all actives have a fitted effect of over 45% in size; also: potency is read from the fitted curve at half-maximal effect
Method in brief: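 Multiplexed cytotoxicity read-out for the CAR antagonist screen: double-stable HepG2-CYP2B6-hCAR cells co-treated with 50 nM CITCO (final) and compound over 15 concentrations, incubated 23 hr, then assessed by CellTiter-Fluor fluorescence.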

[5] = molecular target: Nuclear receptor subfamily 1 group I member 3 (Homo sapiens) (UniProt Q14994); test: qHTS assay to identify small molecule antagonists of the constitutive androstane receptor (CAR) signaling pathway (AID 1224838); also: nearly all actives have a fitted effect of over 40% in size; also: potency is read from the fitted curve at half-maximal effect
Nuclear receptor subfamily 1 group I member 3 (Homo sapiens), sequence (Q14994 whole entry, looked up): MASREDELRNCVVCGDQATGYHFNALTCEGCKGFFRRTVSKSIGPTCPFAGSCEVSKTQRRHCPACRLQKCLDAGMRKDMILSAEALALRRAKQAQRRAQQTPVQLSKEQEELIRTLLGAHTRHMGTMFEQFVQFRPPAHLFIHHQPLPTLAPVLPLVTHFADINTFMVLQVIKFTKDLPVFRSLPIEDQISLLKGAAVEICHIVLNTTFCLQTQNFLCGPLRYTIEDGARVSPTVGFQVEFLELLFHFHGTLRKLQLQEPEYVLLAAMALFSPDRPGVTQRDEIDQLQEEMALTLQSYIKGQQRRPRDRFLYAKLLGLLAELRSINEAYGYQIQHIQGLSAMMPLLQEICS
Method in brief: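 Compounds were titrated across 15 concentrations onto HepG2 cells double-stably expressing hCAR and a CYP2B6-2.2kb reporter, together with 50 nM CITCO (final). After 24 h at 37 C, luciferase activity was measured by luminescence.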

[6] = molecular target: Nuclear receptor subfamily 1 group I member 3 (Homo sapiens) (UniProt Q14994); test: qHTS assay to identify small molecule agonists of the constitutive androstane receptor (CAR) signaling pathway (AID 1224839); also: nearly all actives have a fitted effect of over 15% in size; also: potency is read from the fitted curve at half-maximal effect
Method in brief: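 Stable hCAR/CYP2B6-2.2kb HepG2 line in DMEM with 10% FBS; compounds (15 concentrations) and 0.75 uM PK11195 final, 24 h at 37 C/5% CO2, then ONE-Glo luminescence after 30 min.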

[7] = qHTS assay to identify small molecule antagonists of the estrogen related receptor signaling pathway with the pleiotropic PPARgamma coactivator (PGC) from Tox21 10K library - cell viability counter screen (AID 1224840; active = well fitted cell-killing curve with a large enough effect in the repeat runs, not every such curve was filed as active; also: nearly all actives have a fitted effect of over 40% in size; also: potency is read from the fitted curve at half-maximal effect)
Method in brief: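 Step one, plate 2,000 PGC/ERR cells per well; step two, incubate 6 h at 37 C/5% CO2; step three, pin-transfer compounds; step four, incubate 17.5 h; step five, add CellTiter-Fluor and read fluorescence after 30 min.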

[8] = molecular target: Thyrotropin receptor (Homo sapiens) (UniProt P16473); test: qHTS assay to identify small molecule agonists of the thyroid stimulating hormone receptor (TSHR) signaling pathway (AID 1224843; calls by dose curve; also: nearly all actives have a fitted effect of over 45% in size)
Thyrotropin receptor (Homo sapiens), sequence (P16473 whole entry, looked up): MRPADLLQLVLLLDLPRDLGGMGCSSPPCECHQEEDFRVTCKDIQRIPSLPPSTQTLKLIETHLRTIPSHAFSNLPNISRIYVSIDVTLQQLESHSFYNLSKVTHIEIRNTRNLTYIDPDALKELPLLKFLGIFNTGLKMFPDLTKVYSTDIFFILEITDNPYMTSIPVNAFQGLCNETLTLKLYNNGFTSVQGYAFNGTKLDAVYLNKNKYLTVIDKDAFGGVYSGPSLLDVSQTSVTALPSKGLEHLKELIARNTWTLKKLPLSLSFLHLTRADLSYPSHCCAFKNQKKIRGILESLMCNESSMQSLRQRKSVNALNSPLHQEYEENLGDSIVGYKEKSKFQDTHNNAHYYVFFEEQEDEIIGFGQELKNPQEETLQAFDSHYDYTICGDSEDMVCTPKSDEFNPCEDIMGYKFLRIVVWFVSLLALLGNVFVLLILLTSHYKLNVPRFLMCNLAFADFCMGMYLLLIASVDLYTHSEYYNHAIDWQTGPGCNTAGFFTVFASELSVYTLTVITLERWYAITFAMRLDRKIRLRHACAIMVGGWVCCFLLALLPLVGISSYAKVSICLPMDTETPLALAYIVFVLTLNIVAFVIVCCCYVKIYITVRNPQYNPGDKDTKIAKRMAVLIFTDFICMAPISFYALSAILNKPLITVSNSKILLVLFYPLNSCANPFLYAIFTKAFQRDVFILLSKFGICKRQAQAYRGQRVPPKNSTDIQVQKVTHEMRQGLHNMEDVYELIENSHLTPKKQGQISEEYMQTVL
Method in brief: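 TSHR-HEK293 cells in agonist mode, 30 min room-temperature step, then cAMP measured by competitive HTRF (cAMP-d2 with anti-cAMP cryptate) after 1 h at room temperature. Tested at 15 concentrations in triplicate.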

[9] = qHTS assay to identify small molecule agonists of the hypoxia (HIF-1) signaling pathway - cell viability counter screen (AID 1224844; calls by dose curve; also: nearly all actives have a fitted effect of over 50% in size)
Method in brief: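 Tox21 10K compounds were added to HRE-bla ME-180 cells (0.5% dialyzed FBS) and incubated 17 hrs at 37C; ATP-based CellTiter-Glo luminescence then reported cell viability in the same wells.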

[10] = qHTS assay to identify small molecule agonists of the estrogen related receptor signaling pathway with the pleiotropic PPARgamma coactivator (PGC) from Tox21 10K library (AID 1224842); also: nearly all actives have a fitted effect of over 15% in size
Method in brief: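 PGC/ERR reporter cell line, 2,000 cells per well, incubated 6 h at 37 C before 23 nL compound in DMSO was added. After 18 h at 37 C, One-Glo luminescence read following 30 min at room temperature.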

| SMILES | Potency [1] | Potency [2] | Potency [3] | Potency [4] | Potency [5] | Potency [6] | Potency [7] | outcome [8] | Potency [9] | Potency [10] |
| --- | --- | --- | --- | --- | --- | --- | --- | --- | --- | --- |
| O=C1NC(=O)c2ccccc21 | inactive | inactive | inactive | inactive | inactive | inactive | inactive | inactive | inactive |  |
| CC(O)CN(CCN(CC(C)O)CC(C)O)CC(C)O (stereo not given) | inactive | inactive | inactive | inactive | inactive | inactive | inactive | inactive | inactive |  |
| O=c1cc[nH]c(=S)[nH]1 | inactive | inactive | inactive | inactive | inactive | inactive | inactive | inactive | inactive | inactive |
| O=C(O)CCC(=O)O | inactive | inactive | inactive | inactive | inactive | inactive | inactive | inactive | inactive | inactive |
| Cc1ccccc1C(OCCN(C)C)c1ccccc1 (stereo not given) | inactive | inactive | inactive | inactive | inactive | inactive | inactive | inactive | inactive | inactive |
| Cc1ccc(S(=O)(=O)NC(=O)NN2CCCCCC2)cc1 | inactive | inactive | inactive | inactive | inactive |  | inactive | inactive | inactive | inactive |
| O=C(O)c1[nH]n(-c2ccc(S(=O)(=O)O)cc2)c(=O)c1N=Nc1ccc(S(=O)(=O)O)cc1 | 26.6 µM (active) and 27.4 µM (active) and 28.6 µM (active) | inactive | 30.7 µM (active) and 45.4 µM (active) | 48.7 µM (active) and 28.6 µM (active) | inactive | inactive | 27.4 µM (active) and 45.4 µM (active) | inactive | inactive |  |
| CC(O)C(=O)O (stereo not given) | inactive | inactive | inactive | inactive | inactive | inactive | inactive | inactive | inactive |  |
| NC(=O)c1cnccn1 | inactive | inactive | inactive | inactive | inactive | inactive | inactive |  | inactive | inactive |
| CC1(C)[C@@H]2CC[C@@]1(C)C(=O)C2 | inactive | inactive | inactive | inactive | inactive | inactive | inactive | inactive | inactive | inactive |
| C/C=C/c1ccc(OC)cc1 | inactive | inactive | inactive | inactive | inactive | inactive | inactive | inactive | inactive |  |
| Cc1cc(=O)n(-c2ccccc2)n1C | inactive | inactive | inactive | inactive | inactive | inactive | inactive |  | inactive | inactive |
| Nc1ccc(C(=O)O)cc1 | inactive | inactive | inactive | inactive | inactive | inactive | inactive | inactive | inactive |  |
| CCCCOC(=O)CC(CC(=O)OCCCC)(OC(C)=O)C(=O)OCCCC | inactive | inactive | inactive | inactive | inactive | 17.4 µM (active) and 27.3 µM (active) | inactive |  | inactive | inactive |
| CC(C)[C@@H]1CC[C@@H](C)C[C@H]1O | inactive | inactive | inactive | inactive | inactive | inactive | inactive | inactive | inactive |  |
| C1N2CN3CN1CN(C2)C3 | inactive | inactive | inactive | inactive | inactive | inactive | inactive | inactive | inactive |  |

| SMILES | Potency [1] | Potency [2] | Potency [3] | Potency [4] | Potency [5] | Potency [6] | Potency [7] | outcome [8] | Potency [9] | Potency [10] |
| --- | --- | --- | --- | --- | --- | --- | --- | --- | --- | --- |
| CCCCC1C(=O)N(c2ccccc2)N(c2ccccc2)C1=O | inactive | inactive | inactive | inactive | inactive | inactive | inactive | inactive | inactive | inactive |
| CCCCCCCCCCCCCCCC(=O)O | inactive | inactive | inactive | inactive | inactive | inactive | inactive | inactive | inactive |  |
| NNC(=O)c1ccncc1 | inactive | inactive | inactive | inactive | inactive | inactive | inactive | inactive | inactive | inactive |
| Cc1cc(=O)[nH]c(=S)[nH]1 | inactive | inactive | inactive | inactive | inactive | inactive | inactive | inactive | inactive |  |
| Cc1noc(NS(=O)(=O)c2ccc(N)cc2)c1C | inactive | inactive | inactive | inactive | inactive | inactive | inactive | inactive | inactive |  |
| O=S(=O)(O)c1ccc2cc(O)ccc2c1 | inactive | inactive | inactive | inactive | inactive | inactive | inactive |  | inactive |  |
| NC(N)=O | inactive | inactive | inactive | inactive | inactive | inactive | inactive | inactive | inactive |  |
| O=C1CN(/N=C/c2ccc([N+](=O)[O-])o2)C(=O)N1 | 30.5 µM (active) and 61.1 µM (active) | inactive | 27.2 µM (active) and 21.7 µM (active) and 13.3 µM (active) | 27.2 µM (active) and 21.7 µM (active) and 21.1 µM (active) | inactive | inactive | 54.3 µM (active) | inactive | inactive | inactive |
| O=c1ccc2ccccc2o1 | inactive | inactive | inactive | inactive | inactive | inactive | inactive | inactive | inactive |  |
| CC(C)(Oc1ccc(C2CC2(Cl)Cl)cc1)C(=O)O (stereo not given) | inactive | inactive | inactive | inactive | inactive | inactive | inactive | inactive | inactive |  |
| CCCCC(CC)COC(=O)/C=C/c1ccc(OC)cc1 (stereo not given) | inactive | inactive | inactive | inactive | inactive | inactive | inactive | inactive | inactive | inactive |
| CC(=O)Nc1nnc(S(N)(=O)=O)s1 | inactive | inactive | inactive | inactive | inactive | inactive | inactive | inactive | inactive |  |
| C[C@]12C=CC(=O)C=C1CC[C@@H]1[C@@H]2[C@@H](O)C[C@@]2(C)[C@H]1CC[C@]2(O)C(=O)CO | inactive | inactive | inactive | inactive | inactive | inactive | inactive |  | inactive |  |
| COc1ccc2[nH]cc(CCNC(C)=O)c2c1 | inactive | inactive | inactive | inactive | inactive | inactive | inactive | inactive | inactive | inactive |
| CCC1(c2ccccc2)C(=O)NCNC1=O | inactive | inactive | inactive | inactive | inactive | inactive | inactive | inactive | inactive |  |
| NC(N)=NC(=O)c1nc(Cl)c(N)nc1N | inactive | inactive | inactive | inactive | 61.5 µM (active) and 50.4 µM (active) and inactive | inactive | inactive | inactive | inactive |  |
